Legend:
Assay in all cases: log2 ratio of Biotin-Ahx-Ub-VS probe labelling (fragment/DMSO); higher = less target engagement (more negative = stronger competition), active = hit call of the paper (q ≤ 0.05, log2 ratio ≤ -1)
Conditions in all cases: compound concentration: 200 uM; treatment time: 3 h
USP34 = USP34 (UniProt Q70CQ2)
In short: (§1)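 HEK293T lysate in Tris/CHAPS/IGEPAL buffer with protease inhibitors (495 µg per sample) was given fragment at 200 µM or vehicle for 3 h, in triplicate. It then received Biotin-Ahx-Ub-VS at 0.5 µM final for 1 h. Labelled DUBs were NeutrAvidin-enriched, digested with LysC and trypsin, and run by diaPASEF LC-MS/MS. Values are average log2 fragment/vehicle ratios by unpaired t-test on global-median-normalised Spectronaut quantities of proteins with ≥2 unique peptides.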

USP36 = target: T1, USP36 (UniProt Q9P275)
T1 sequence (whole entry): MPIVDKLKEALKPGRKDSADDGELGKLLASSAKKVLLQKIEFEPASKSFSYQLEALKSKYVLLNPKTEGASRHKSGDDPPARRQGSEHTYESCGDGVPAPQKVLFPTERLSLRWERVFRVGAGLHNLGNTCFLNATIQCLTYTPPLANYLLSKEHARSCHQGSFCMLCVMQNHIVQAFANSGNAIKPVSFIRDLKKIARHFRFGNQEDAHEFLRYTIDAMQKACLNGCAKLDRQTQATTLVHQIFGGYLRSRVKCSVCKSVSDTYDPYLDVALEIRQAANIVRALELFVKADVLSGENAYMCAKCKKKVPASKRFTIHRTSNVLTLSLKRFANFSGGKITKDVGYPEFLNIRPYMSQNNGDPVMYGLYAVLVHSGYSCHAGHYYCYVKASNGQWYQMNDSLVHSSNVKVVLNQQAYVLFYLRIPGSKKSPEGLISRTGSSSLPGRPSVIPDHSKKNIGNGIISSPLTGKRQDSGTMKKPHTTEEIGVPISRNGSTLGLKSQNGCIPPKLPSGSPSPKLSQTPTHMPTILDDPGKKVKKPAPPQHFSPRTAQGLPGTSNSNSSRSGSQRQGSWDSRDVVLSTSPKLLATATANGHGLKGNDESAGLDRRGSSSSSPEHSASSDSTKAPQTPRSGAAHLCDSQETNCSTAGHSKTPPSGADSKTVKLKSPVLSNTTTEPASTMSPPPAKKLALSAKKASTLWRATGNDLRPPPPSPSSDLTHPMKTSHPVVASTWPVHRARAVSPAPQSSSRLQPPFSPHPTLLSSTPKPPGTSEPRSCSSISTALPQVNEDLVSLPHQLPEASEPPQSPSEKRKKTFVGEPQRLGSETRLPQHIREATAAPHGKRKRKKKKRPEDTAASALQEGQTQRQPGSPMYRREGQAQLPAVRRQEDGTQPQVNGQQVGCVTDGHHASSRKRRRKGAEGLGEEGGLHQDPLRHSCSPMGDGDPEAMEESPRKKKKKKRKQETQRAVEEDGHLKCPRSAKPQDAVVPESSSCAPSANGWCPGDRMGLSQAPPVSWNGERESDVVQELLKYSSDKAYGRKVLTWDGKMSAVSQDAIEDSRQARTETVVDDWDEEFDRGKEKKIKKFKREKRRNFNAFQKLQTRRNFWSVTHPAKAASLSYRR
In short: as §1

USP38 = target: T2, USP38 (UniProt Q8NB14)
T2 sequence (whole entry): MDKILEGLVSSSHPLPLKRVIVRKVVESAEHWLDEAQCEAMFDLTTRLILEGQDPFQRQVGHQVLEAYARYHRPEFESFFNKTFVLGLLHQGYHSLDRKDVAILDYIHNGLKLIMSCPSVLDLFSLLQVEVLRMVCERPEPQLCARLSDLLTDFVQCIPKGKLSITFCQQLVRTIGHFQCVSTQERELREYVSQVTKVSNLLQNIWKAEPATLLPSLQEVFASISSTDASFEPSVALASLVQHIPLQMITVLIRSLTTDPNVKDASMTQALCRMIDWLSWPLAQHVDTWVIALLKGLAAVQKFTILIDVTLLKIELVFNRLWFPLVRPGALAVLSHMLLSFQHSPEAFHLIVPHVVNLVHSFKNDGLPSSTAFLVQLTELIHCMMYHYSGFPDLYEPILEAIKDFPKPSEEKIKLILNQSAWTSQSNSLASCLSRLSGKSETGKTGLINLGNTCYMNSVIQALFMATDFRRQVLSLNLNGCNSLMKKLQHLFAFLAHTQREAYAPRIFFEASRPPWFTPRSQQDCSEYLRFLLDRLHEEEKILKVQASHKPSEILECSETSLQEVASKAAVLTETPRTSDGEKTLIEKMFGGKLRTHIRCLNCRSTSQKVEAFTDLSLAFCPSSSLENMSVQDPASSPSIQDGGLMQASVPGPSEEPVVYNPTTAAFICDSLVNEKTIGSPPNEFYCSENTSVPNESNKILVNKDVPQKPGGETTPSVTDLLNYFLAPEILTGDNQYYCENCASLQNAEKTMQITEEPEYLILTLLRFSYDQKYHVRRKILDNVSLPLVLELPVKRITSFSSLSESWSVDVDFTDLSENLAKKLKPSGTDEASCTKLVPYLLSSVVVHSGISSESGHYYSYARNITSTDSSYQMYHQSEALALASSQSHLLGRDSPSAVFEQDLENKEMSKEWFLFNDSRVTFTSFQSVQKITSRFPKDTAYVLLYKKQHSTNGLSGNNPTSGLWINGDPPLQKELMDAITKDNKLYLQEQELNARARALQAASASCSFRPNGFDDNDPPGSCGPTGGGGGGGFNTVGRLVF
In short: as §1

USP39 = target: T3, USP39 (UniProt Q53GS9)
T3 sequence (whole entry): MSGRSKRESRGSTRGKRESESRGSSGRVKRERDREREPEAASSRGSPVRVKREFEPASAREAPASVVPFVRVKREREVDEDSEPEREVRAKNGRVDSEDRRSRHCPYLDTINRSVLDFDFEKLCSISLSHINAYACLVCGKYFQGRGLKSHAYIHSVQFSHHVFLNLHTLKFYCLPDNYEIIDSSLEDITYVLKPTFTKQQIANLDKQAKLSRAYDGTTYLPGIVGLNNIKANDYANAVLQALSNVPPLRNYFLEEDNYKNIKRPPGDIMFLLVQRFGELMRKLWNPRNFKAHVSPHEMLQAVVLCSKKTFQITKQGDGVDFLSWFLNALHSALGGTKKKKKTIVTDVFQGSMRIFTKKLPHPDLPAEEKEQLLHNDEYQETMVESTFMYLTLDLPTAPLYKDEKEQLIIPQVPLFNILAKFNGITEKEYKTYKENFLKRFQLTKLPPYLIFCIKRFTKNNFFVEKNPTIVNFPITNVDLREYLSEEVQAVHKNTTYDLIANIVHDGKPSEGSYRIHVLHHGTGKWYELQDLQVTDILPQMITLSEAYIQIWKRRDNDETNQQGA
In short: as §1

USP4 = target: T4, USP4 (UniProt Q13107)
T4 sequence (whole entry): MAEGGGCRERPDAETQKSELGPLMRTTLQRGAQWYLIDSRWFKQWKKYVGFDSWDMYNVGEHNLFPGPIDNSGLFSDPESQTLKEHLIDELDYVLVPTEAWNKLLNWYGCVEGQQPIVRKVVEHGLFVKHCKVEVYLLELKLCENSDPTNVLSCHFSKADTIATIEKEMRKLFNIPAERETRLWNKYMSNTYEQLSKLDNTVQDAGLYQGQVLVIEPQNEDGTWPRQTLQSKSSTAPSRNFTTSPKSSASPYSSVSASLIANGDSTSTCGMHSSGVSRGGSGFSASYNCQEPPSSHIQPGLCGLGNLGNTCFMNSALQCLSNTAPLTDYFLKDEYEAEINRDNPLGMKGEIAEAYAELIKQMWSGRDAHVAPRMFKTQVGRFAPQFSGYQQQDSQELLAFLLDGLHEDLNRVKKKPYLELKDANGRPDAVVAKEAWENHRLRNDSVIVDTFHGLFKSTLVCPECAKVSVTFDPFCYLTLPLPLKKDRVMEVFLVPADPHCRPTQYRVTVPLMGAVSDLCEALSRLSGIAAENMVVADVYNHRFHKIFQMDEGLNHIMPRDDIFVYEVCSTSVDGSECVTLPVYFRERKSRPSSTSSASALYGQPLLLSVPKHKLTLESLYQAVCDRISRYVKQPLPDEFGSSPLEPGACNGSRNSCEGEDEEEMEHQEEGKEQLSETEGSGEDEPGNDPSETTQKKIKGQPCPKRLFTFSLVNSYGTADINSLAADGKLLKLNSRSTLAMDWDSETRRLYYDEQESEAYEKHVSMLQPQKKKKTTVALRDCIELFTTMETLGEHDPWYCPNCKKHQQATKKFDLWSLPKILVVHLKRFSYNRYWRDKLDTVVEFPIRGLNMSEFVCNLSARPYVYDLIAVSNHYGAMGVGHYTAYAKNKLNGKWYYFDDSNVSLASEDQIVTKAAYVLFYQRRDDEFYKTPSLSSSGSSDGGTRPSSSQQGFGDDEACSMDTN
In short: as §1

Measured: log2 ratio of Biotin-Ahx-Ub-VS probe labelling

Chain of USP34 (Q70CQ2 whole entry, the tested form may be a part): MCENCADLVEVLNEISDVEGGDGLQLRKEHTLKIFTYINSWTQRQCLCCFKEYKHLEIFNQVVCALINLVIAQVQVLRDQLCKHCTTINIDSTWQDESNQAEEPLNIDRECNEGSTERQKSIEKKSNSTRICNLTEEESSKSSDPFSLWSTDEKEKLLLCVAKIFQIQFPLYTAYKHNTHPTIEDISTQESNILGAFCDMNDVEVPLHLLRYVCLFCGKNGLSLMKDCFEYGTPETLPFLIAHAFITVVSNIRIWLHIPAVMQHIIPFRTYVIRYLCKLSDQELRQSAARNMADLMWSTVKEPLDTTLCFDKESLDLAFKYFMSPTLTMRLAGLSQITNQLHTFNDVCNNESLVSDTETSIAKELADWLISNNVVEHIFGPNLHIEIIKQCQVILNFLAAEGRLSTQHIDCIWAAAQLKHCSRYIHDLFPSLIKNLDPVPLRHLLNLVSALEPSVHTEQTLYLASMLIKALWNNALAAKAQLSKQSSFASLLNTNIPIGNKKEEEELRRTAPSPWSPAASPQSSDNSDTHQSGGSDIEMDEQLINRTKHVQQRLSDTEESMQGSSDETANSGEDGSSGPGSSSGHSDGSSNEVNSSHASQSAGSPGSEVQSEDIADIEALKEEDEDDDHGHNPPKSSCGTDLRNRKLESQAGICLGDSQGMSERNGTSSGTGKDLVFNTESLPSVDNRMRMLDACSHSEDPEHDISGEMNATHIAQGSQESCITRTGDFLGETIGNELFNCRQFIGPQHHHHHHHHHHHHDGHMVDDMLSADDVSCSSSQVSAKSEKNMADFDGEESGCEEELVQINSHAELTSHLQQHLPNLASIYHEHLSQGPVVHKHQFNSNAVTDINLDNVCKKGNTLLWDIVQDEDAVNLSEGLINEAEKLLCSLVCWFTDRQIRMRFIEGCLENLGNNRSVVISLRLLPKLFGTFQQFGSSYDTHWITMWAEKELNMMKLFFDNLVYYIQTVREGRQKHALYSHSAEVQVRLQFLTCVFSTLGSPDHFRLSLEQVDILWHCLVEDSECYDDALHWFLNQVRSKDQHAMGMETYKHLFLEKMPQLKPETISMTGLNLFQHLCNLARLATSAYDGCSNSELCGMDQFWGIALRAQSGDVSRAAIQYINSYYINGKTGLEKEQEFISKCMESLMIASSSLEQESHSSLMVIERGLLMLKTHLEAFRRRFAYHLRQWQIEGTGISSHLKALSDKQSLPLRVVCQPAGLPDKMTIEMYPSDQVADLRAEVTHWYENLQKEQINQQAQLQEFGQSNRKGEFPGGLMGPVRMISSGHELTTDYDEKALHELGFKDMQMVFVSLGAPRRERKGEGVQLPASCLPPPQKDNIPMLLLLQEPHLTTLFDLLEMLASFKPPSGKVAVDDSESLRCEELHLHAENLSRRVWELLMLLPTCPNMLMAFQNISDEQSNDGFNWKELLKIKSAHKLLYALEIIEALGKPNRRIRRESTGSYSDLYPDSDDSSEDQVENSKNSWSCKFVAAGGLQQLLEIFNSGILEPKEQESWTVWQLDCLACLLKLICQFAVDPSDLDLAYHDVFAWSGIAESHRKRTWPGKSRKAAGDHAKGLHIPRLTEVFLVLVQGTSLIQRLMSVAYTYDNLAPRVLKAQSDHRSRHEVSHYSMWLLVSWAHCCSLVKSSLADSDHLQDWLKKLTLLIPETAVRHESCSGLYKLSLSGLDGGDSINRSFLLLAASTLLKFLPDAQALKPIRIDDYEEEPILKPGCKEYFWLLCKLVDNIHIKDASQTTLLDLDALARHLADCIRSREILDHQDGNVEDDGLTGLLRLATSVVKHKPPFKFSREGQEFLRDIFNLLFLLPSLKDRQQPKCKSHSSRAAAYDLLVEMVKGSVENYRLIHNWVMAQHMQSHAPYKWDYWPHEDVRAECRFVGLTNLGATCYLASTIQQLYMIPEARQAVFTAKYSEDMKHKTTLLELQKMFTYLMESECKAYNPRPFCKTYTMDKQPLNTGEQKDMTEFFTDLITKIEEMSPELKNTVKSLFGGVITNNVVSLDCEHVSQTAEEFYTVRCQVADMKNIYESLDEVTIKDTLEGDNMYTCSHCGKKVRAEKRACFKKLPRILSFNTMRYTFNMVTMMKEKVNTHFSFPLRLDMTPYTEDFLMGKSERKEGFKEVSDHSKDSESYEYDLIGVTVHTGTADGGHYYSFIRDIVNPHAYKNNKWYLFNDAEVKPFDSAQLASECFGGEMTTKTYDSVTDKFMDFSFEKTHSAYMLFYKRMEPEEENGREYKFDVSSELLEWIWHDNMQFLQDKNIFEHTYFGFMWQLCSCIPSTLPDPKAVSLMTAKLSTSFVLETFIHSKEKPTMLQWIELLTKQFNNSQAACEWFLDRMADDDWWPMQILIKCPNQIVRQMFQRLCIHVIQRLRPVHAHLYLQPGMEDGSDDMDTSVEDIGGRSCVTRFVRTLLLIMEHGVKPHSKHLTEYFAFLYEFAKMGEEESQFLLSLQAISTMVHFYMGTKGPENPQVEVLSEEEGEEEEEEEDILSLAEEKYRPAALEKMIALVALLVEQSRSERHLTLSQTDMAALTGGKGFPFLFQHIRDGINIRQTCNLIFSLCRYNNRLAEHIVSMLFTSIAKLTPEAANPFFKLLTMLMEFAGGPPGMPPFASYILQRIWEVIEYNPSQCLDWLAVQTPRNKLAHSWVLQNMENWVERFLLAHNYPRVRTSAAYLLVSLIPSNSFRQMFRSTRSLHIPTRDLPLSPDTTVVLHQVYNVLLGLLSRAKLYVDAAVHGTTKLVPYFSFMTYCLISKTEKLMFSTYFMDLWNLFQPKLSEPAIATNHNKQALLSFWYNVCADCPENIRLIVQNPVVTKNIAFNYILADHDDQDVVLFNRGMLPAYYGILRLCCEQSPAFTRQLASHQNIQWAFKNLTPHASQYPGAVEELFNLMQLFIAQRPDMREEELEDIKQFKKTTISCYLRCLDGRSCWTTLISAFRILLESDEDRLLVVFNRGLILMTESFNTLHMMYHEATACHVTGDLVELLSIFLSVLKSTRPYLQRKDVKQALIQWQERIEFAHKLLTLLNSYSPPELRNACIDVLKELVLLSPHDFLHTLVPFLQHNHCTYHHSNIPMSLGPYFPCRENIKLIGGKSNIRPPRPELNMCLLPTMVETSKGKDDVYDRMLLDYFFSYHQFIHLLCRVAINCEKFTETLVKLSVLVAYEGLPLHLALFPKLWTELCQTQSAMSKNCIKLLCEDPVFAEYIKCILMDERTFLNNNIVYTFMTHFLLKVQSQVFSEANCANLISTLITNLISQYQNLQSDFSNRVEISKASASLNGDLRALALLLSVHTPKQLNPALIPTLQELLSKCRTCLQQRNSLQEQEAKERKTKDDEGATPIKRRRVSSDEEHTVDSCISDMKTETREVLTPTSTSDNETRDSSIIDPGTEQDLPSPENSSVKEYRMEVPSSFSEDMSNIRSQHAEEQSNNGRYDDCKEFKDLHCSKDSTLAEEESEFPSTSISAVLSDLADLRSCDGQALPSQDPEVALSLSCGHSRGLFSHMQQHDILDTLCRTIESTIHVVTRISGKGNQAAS

Cl.O=C(CN1CCN(C(=O)CCl)CC1)Nc1ccc(F)cc1
inactive: USP34 0.1 | USP36 -0.231 | USP38 -0.043 | USP39 0.0696 | USP4 0.142
